In PubChem BioAssay:
The source made the active and inactive calls. No rule for the calls is given here.

Test: inhibition of PAO1 biofilm formation – strain PAO1, LB-PBS medium, absorbance 600 nm, primary screen (AID 1176); also: test concentration not given here
Settings: P. aeruginosa PAO1 growth/biofilm, A600, 12 h; higher = more signal

z-score, inactive:
COC(=O)[C@@]1(Cc2ccc(F)cc2)[C@H]2c3cc(C(=O)N(C)C)n(CCc4ccc(O)c(O)c4)c3C[C@H]2CN1C(=O)c1ccccc1 -0.154
CCOC(=O)C1=CC[C@@H](c2ccc(OC)cc2)N(S(=O)(=O)c2ccc(C)cc2)[C@H]1c1ccc(C)cc1 -0.0601
[N-]=[N+]=NCc1ccccc1[C@@H]1OC(c2ccc(OCCCO)cc2)=N[C@]1(Cc1ccccc1N=[N+]=[N-])C(=O)O 1.42
COC(=O)[C@@]1(Cc2ccccc2)[C@H]2c3cc(C(=O)N(C)C)n(CCSC(=N)N)c3C[C@H]2CN1C(=O)c1ccccc1 -0.0424
Cc1ccc(S[C@]2(C(=O)NC(C)C)CC(=O)N(C3CCCCC3)[C@@H]2c2ccc(CO)cc2I)cc1 0.462
COC(=O)C(CC#Cc1ccc2c(c1)[C@]1(C(=O)N2)[C@H](C(=O)N2CCc3cc(OC)c(OC)cc3C2)[C@H]2C(=O)O[C@H](c3ccccc3)[C@H](c3ccccc3)N2[C@@H]1c1ccccc1OCCO)C(=O)OC 3.81
C=CC[C@@]12N=C(c3ccc(OCCCO)cc3)O[C@@H]1c1ccccc1N(CCC)C2=O 1.2
CCC(CC)C(O)C1C=CC2C(=O)N(c3ccccc3)C(=O)C2N1Nc1ccccc1F (stereo unspecified) 0.67
C=C(COC)/C(=C/C[C@H](OC(C)=O)c1ccccc1OCCO)c1cc(C(=O)OC)ccc1OC -0.718
CN(C)CCCC[C@@H]1NC(=O)[C@@H]2C[C@H](C(=O)NCCCCCN)[C@H](c3cccc(OCCO)c3)N2C1=O 0.531
COC(=O)C[C@H]1O[C@@]2(C[C@@H]1[Si](C)(C)C)C(=O)N(C)c1ccccc12 0.826
NC(=O)N1C(=O)C2C(C1=O)C1C=C(CCCO)C2C(C2CC2)N1Cc1sc2ccccc2c1Cl (stereo unspecified) -0.0099
CCOC(=O)C1=CCC(c2cc3ccccc3[nH]2)N(CCN2CC(C(=O)OCC)=CCC2c2cc3ccccc3[nH]2)C1 (stereo unspecified) 0.878
COCC(=C=CC[C@H](O)c1ccccc1OCCO)C[C@H](O)COCc1ccccc1 -0.566
COc1ccc([Si](C)(C)[C@@H]2[C@@H](CC(=O)N3CCC[C@H]3CO)O[C@]3(C(=O)N(Cc4ccc(N5CCOC5=O)cc4)c4ccccc43)[C@H]2C)cc1 1.06
C=C(CCCC)C(=O)CC[C@H](OC(=O)c1ccccc1-c1ccccc1C(=O)O)c1ccc(OCCO)cc1 0.203
COC(=O)[C@@]1(Cc2ccc(F)cc2)[C@H]2c3cc(C(=O)N4CCCC4)n(Cc4ccccn4)c3C[C@H]2CN1C(=O)c1ccccc1 1.03
O=C1NC(=O)C2C1C=CC(C(O)c1ccc([N+](=O)[O-])cc1)N2Nc1ccccn1 (stereo unspecified) 0.586
CCCC#C[Si](O[C@H](CC)c1cn(Cc2ccccc2)nn1)(C(C)C)C(C)C 0.0763
COCCCNC(=O)[C@@]1(CCC(=O)OC(C)(C)C)COC(c2ccc(OCCCO)cc2)=N1 -0.978
C=C(CCCC)/C(=C/C[C@H](OC(C)=O)c1cccc(OCCO)c1)c1cnc2ccccc2c1 -0.693
CN(C)C(=O)[C@]1(Cc2ccccc2)N=C(c2ccc(OCCCO)cc2)O[C@@H]1c1ccccc1CN=[N+]=[N-] -0.248
Cc1ccc(S[C@]2(C(=O)NCc3ccccc3)CC(=O)N(Cc3ccccc3C(F)(F)F)[C@@H]2c2ccc(CO)cc2)cc1 0.416
CCCN1C(=O)[C@]2(CCC(=O)OC(C)(C)C)N=C(c3ccc(OCCCO)cc3)O[C@@H]2c2ccccc21 3.33
C[N+](C)(C)CCCC[C@@H]1NC(=O)[C@H]2C[C@@H](C(=O)NCCCCCNC(=O)CS)[C@@H](c3cccc(OCCO)c3)N2C1=O 0.298
CO[C@H]1O[C@H](CO)[C@@H](OC(=O)Nc2ccccc2-c2ccccc2)[C@H](OC(=O)Nc2ccccc2)[C@H]1OC(=O)Nc1ccccc1 2.11
CC(C)=C1C(=O)C(c2ccccc2)=C2CN3C(=O)N(CCc4ccccc4)C(=O)[C@]3(C)[C@H]21 -0.0424
C[C@]1(C(=O)O)c2ccccc2C(=O)N(Cc2cc(F)cc(C(F)(F)F)c2)[C@H]1c1ccc(CO)cc1 1.01
CN(C)CCCNC(=O)[C@@]1(Cc2ccccc2I)c2ccccc2C(=O)N(C2CCCCC2)[C@H]1c1ccc(CO)cc1 0.36
C#CCN1[C@@H](Cc2ccccc2)C(=O)O[C@H](Cc2ccccc2)[C@@H]1/C=C/C1CC1 -0.565
CCCc1cc2c(n1CCc1ccc(Cl)cc1)C(C)C1CN(C(=O)c3ccccc3)C(C)(C(=O)OC)C21 (stereo unspecified) 0.659
CN1C(=O)[C@@H]2[C@@H](CC(COc3ccccc3)=C3[C@@H](CCc4ccccc4)OB(O)C[C@@H]32)C1=O 0.2
CC(C)(C)OC(=O)CC[C@]1(C(=O)NCC(O)CO)N=C(c2ccc(OCCCO)cc2)O[C@H]1c1ccccc1N=[N+]=[N-] (stereo partly specified) 0.948
COc1ccc([Si](C)(C)[C@H]2[C@H](CC(=O)N3CCC[C@H]3CO)O[C@@]3(C(=O)N(Cc4ccc(N5CCCCC5=O)cc4)c4ccccc43)[C@@H]2C)cc1 -0.012
C=CCOC(=O)[C@H]1[C@@H]2C(=O)O[C@@H](c3ccccc3)[C@@H](c3ccccc3)N2[C@@H](c2ccc(OCCOC(=O)[C@@H]3C[C@@H]4C(=O)N[C@@H](CCCC[N+](C)(C)C)C(=O)N4[C@@H]3c3ccc(O)cc3)cc2)[C@]12C(=O)Nc1ccc(I)cc12 1.12
O=C(NCc1ccc(F)cc1)[C@H]1C[C@H]2C(=O)N3CCC[C@H]3C(=O)N2[C@H]1c1ccc(O)cc1 2.39
